Screening data from PubChem.
Sampled rows, rich in hits. Any-hit rate of the full collection: about 19%.
KB-3-1 tox – qHTS assay for MDR1-selective chemotherapeutics: Primary screen using the parental adenocarcinoma cell KB-3-1; AID 1347075, 2019; KB-3-1 viability, CellTiter-Glo ATP luminescence, 72 h; hit rate 1.4% among 400,000; Potency, µM (doses to about 46.1 µM), actives largely listed as cytotoxic; also: nearly all actives have a fitted effect of over 60% in size
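Screening of KB-3-1 cells (DMEM, 10% FBS, phenol-red free) ran from lowest to highest compound concentration; after 72 h at 37 °C viability was read luminescently and curves fitted.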
HT1080-NT tox – qHTS for induction of synthetic lethality in tumor cells producing 2HG: qHTS for the HT-1080-NT fibrosarcoma cell line; AID 686970, 2013; HT-1080-NT fibrosarcoma viability, CellTiter-Glo ATP luminescence, 48 h; hit rate 1.6% among 360,000; Potency, µM (series often up to 46.1 µM), inactives show top-dose activity, negative = less viability, hits mostly cytotoxic;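 also: NT is the 2HG producing partner of a matched IDH1 knockdown line; 0% = DMSO-treated cells and -100% = media-only wells without cells; nearly all actives have a fitted effect of over 55% in size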
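Viability of the 2HG-overproducing fibrosarcoma line after 48 hours of compound exposure at 37 degrees C was determined by luminescence with CellTiter-Glo, and concentration-effect curves were then fitted and categorized.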
DT40 TDP1 CPT – qHTS for Inhibitors of human tyrosyl-DNA phosphodiesterase 1 (TDP1): qHTS in cells in presence of CPT. chicken DT40 Tdp1-/-;hTDP1 cells + 20 nM CPT, ATP luminescence, 48 h. Potency, µM (top dose mostly 46.2 µM), for the others: at the top dose activity change, negative = growth inhibition, hits mostly inhibitors. hit rate 12% among 420,000; also: nearly all actives have a fitted effect of over 55% in size
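Chicken DT40 Tdp1-/- cells stably complemented with human TDP1 were seeded at 400 cells/well in medium containing 20 nM camptothecin, exposed to pin-transferred compounds, and grown at 37 °C for at least 48 hr. Viability was read as ATP luminescence.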
HT1080 IDH1KD tx – qHTS for induction of synthetic lethality in tumor cells producing 2HG: qHTS for the HT-1080-IDH1KD cell line; HT-1080 IDH1 knockdown viability, ATP luminescence, 48 h; Potency, µM (top dose mostly 46.1 µM), inactives show at the top dose activity, negative = toxicity, hits mostly cytotoxic; hit rate 2% among 360,000;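 also: 0% = DMSO wells and -100% = cell-free medium wells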
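Luminescent ATP read-out (CellTiter-Glo, 10 min at room temperature) after 48 h compound exposure at 37 °C gave viability of IDH1-knockdown HT-1080 cells. Activity was normalised to DMSO and cell-free wells, then fitted as concentration-response curves.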
DT40 TDP1 no CPT – qHTS for Inhibitors of human tyrosyl-DNA phosphodiesterase 1 (TDP1): qHTS in cells in absence of CPT; DT40 Tdp1-/- hTDP1 cells, no CPT, ATP luminescence, 48 h; Potency, µM (titrated, usually from 46.2 µM), inactives show top-dose activity change, negative = growth inhibition, most hits filed as inhibitors; hit rate 15% among 420,000; AID 686978, 2013; also: nearly all actives have a fitted effect of over 55% in size
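Cells were dispensed at 400 per well, compounds added by pin tool, plates incubated ≥48 hr at 37 °C, then CellTiter-Glo added for 30 min at room temperature before luminescence reading. Line: DT40 Tdp1-/- complemented with hTDP1; camptothecin omitted.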
KB-V1 MDR tox – qHTS assay for MDR1-selective chemotherapeutics: Primary screen using the drug-selected MDR subline cells KB-V1 | KB-V1 MDR cells viability, CellTiter-Glo, 72 h | Potency, µM (doses to about 46.1 µM), hits mostly cytotoxic | hit rate 3.4% among 400,000; also: nearly all actives have a fitted effect of over 60% in size
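In this primary screen, KB-V1 cells overexpressing P-gp are incubated with library compounds (lowest to highest concentration) for 72 h at 37 degrees C before a luminescent ATP viability read.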
Active calls of the source: *; i = inactive; ? = inconclusive; . = not tested or not shown; ! = not active in a repeat; [ ] = another dose, or the depositor's remark. Calls follow the shape of the dose curve; as a rule, active = well fitted curve in the direction sought with a large enough effect; inconclusive = small, poorly fitted or top-dose-only effect, or another doubt; inactive = no such curve, though single readings can be large; an effect the other way counts as inactive or inconclusive. Unless noted, % is scaled to controls: 0 for no effect and ±100 for the full control effect; potency is read from the fitted curve at half-maximal effect.

SMILES | KB-3-1 tox | HT1080-NT tox | DT40 TDP1 CPT | HT1080 IDH1KD tx | DT40 TDP1 no CPT | KB-V1 MDR tox
COc1cc(CNc2ccc3[nH]c(=O)[nH]c3c2)cc(Br)c1OCC(=O)NC(C)(C)C | i | ? | ? | ? | ? | i
CCOc1ccc(-n2c(C)nc3cc(C(=O)NCCC4=CCCCC4)ccc32)cc1 | i | . | 18.4µM* | . | 16.4µM* | i
C=CCn1c(=O)/c(=C\c2ccsc2)s/c1=C(/C#N)C(=O)NCCN1CCOCC1 | i | 22.1% | ? | 16.9% | ? | ?
COc1ccc(-n2cc(-c3ccccc3)c3c(NCCOCCO)ncnc32)cc1 | i | -6.7% | ? | -7.6% | ? | i
COc1ccccc1-c1cc(C(F)(F)F)c(C#N)c(=O)[nH]1 | i | 3.4% | 26.5% | -1.2% | 21.6% | i
CCCCNc1nc(NCc2ccccc2)nc2ccccc12 | ? | ? | 20.6µM* | 16.4µM* | 8.2µM* | ?
Cc1cc(-c2ccn[nH]2)c(C)s1 | i | 0.9% | -6.0% | -12.4% | 3.9% | i
CCOC(=O)c1c(NC(C)=O)sc2c1CCC(C=NCCCN(CC)CC)=C2Sc1ccccc1 | ? | ? | 14.6µM* | ? | 13µM* | 16.4µM*
Clc1ccc(-c2cc(C3CCNCC3)[nH]n2)cc1 | i | ? | 23.1µM* | -2.3% | 25.9µM* | i
CN(C)c1ccc(/C=C2\C=Cc3ccccc32)c(F)c1 | i | . | ? | . | ? | i
Cc1c(C(=O)NCC(C)(C)N2CCOCC2)cnn1-c1nccc(-c2cccs2)n1 | . | . | 21.1% | . | 5.7% | .
Cc1ccc(NC(=O)CCSc2nc(-c3ccco3)cc(C(F)(F)F)n2)cc1F | i | . | ? | . | ? | i
COc1ccc(/C=N/n2cnc3c([nH]c4ccc(C)cc43)c2=O)cc1CN1CCCC1 | ? | 20.1% | 5.17µM* | -3.1% | 7.31µM* | ?
COc1cc(/C=C2/SC(N)=NC2=O)ccc1Oc1ccc([N+](=O)[O-])cc1[N+](=O)[O-] | i | -5.7% | 3.26µM* | -8.4% | 2.91µM* | i
Cc1cc2c(n1-c1ccc(C(=O)NCCc3ccc(Cl)cc3)cc1)CCC(C)C2 (stereo unspecified) | i | . | 25.9µM* | . | 23.1µM* | i
CCc1ccc(NC(=O)C2CCN(S(=O)(=O)c3c(C)noc3C)CC2)cc1 | i | -19.5% | ? | -9.7% | 18.4µM*! | ?
Cc1ccc(S(=O)(=O)Nc2c(C)n(C)n(-c3ccccc3)c2=O)cc1C(=O)NCc1ccco1 | i | -3.9% | -81.6% | -12.1% | ? | i
O=S(=O)(c1ccc(Cl)cc1)N1CCN(CCc2ccccc2)CC1 | i | 1.6% | -23.7% | 1.2% | -21.4% | i
Cc1cc(C)c2nc(NC(=O)c3ccc([N+](=O)[O-])o3)sc2c1 | i | 11.1% | -8.9% | -18.2% | 2.9% | i
CCOC(=O)c1ccc2ncc(C(=O)OCC)c(NCCN(C)C)c2c1 | i | ? | 2.6% | 14.2% | -16.4% | i
COc1ccc2cc(C(=O)/C=C/c3cc(OC)c(OC)c(OC)c3)ccc2c1 | i | ? | 25.9µM* | ? | 20.6µM* | i
O=C(NCc1cccs1)C(=O)NCC(c1ccco1)N1CCN(c2ccccc2F)CC1 (stereo unspecified) | i | -10.2% | 23.1µM* | -14.4% | ? | ?
Cc1ccc(NCCC(=O)c2ccc(Cl)c(Cl)c2)cc1 | i | -4.5% | ? | -29.4% | ? | i
CCOC(=O)c1c(N)sc(N)c1C(=O)OCC | i | 4.7% | 4.61µM* | -2.8% | 5.17µM* | i
COc1ccc(NC(=O)N(O)C2(C#N)CCCCC2)cc1 | i | -1.6% | 4.2% | 17.0% | 0.0% | i
SMILES | KB-3-1 tox | HT1080-NT tox | DT40 TDP1 CPT | HT1080 IDH1KD tx | DT40 TDP1 no CPT | KB-V1 MDR tox
CCOC(=O)Cc1ccc(NS(=O)(=O)c2ccc(SC)cc2)cc1 | i | 0.9% | ? | -12.6% | ? | i
COc1cccc(NC(=S)N(CCc2nc3cc(C)c(C)cc3[nH]2)Cc2cccnc2)c1 | i | 0.0% | 23.1µM* | 3.5% | -71.1% | ?
CCCCCCN1C[C@@H](n2cc(COC(=O)c3ccccc3)nn2)[C@H](O)C[C@@H]1c1ccccc1 | i | 0.0% | ? | 17.5% | ? | i
CCOC(=O)c1c(NC(=O)c2ccc(S(=O)(=O)N3CCOCC3)cc2)sc2c1CCN(C(C)C)C2 | i | -12.3% | ? | ? | 8.2µM* | i
COc1ccc(Cl)cc1S(=O)(=O)N1CCN(C(=O)c2n[nH]c(=O)c3ccccc23)CC1 | ? | ? | 18.4µM* | ? | 16.4µM* | i
Cc1ccsc1CNC(=O)C1(C)CCN1C(C)C (stereo unspecified) | i | 3.9% | -22.1% | -26.9% | -21.4% | i
CCCCCn1c2nc3ccccc3nc2c2c(=O)n(CC(C)C)cnc21 | i | 10.3% | -25.7% | 15.2% | -6.7% | i
Cc1cc(C(=O)N/N=C/c2ccc(OCc3ccccc3)cc2)c(C)o1 | i | -29.8% | ? | -15.7% | 16.4µM* | i
CCc1cc(C(=O)N2CCc3c([nH]c4ccccc34)C2c2ccc(OC)cc2F)no1 (stereo unspecified) | 5.8µM* | ? | ? | -29.8% | 23.1µM* | ?
C/C(=N/Nc1nc(-c2ccccc2)cc(-c2ccc(F)cc2)n1)c1cccc(N)c1 | ? | ? | ? | ? | ? | 5.17µM*
COCC(=O)N1CCC[C@@]2(CCN(C(c3ccccc3)c3ccccc3)C2)C1 | . | . | 0.3% | . | ? | .
CCC(/C=N/NC(=O)C(N)=O)CC | i | ? | 0.8% | 6.3% | 1.3% | i
COc1cc2c(cc1OC)C(COc1cc(C)cc(C)c1)N(C(=O)COc1ccccc1)CC2 (stereo unspecified) | ? | . | ? | . | 23.1µM* | i
COCCn1c(=O)c(-c2ccc(Cl)cc2)nc2cnc(N(C)C)nc21 | . | . | -18.7% | . | -6.8% | .
